Screening results as filed in PubChem.
This is a sample that favours compounds with a hit; in the whole collection about 9.2% have one here.
ELG1 DNA repair: ELG1-dependent DNA repair inhibition; 2.3% of 330,000 active; Potency, µM (highest dose often 46.1 µM), without a hit: at the highest dose activity change, negative = inhibition, actives largely listed as inhibitors; HEK293T ELG1-luciferase reporter, luminescence, 16 h; DNA damage induced by 5-fluorouridine; AID 504467; note: % is set by controls: 0 for no effect and ±100 for the full control effect; nearly all actives have a fitted effect of over 55% in size
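Quantitative HTS, concentration-response format. 2,000 cells/well co-treated with 5-fluorouridine and compound, 16 hr in 5% CO2 at 37 °C; ONE-Glo luminescence read after 30 min.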
SMN2 splice enh: SMN2 splice variant enhancement | HEK293 SMN2-luciferase splicing reporter, luminescence, 30-36 h | Potency, µM (doses to about 46.1 µM), for inactives: at the highest dose activity change, positive = activation, actives largely listed as activators | 2.8% of 210,000 active | AID 1458; note: % of control where 0% means no effect; nearly all actives have a fitted effect of over 55% in size
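HEK293 cells carry an SMN2 […]–luciferase reporter in which exon 7 inclusion puts luciferase in frame. Cells were plated 10-12 h before compound addition, then incubated 30-36 h at 37C. ONE-Glo luminescence was read; sodium butyrate at 4.5 mM final served as control.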
NPC1 promoter act: activates the NPC1 promoter; Huh7 NPC1 promoter luciferase reporter, 24 h; AID 485313; 2.4% of 320,000 active; Potency, µM (top dose mostly 9.22 µM), inactives show at the top dose activation, hits mostly activators; note: % of control where 0% means no effect; nearly all actives have a fitted effect of over 60% in size
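Stable NPC1-promoter luciferase Huh7 line; cpd (DMSO) 24 h, 37 °C, 5% CO2; Amplite luciferase reagent 10 min RT; luminescence readout. qHTS format.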
ELG1 genotox: induces genotoxicity in HEK293T cells with luciferase-tagged ELG1 | AID 504466 | 1.3% of 330,000 active | Potency, µM (highest dose often 46 µM), without a hit: top-dose activity change, positive = activation, most hits filed as activators | HEK293T ELG1-luciferase reporter, luminescence, 16 h; note: % of control where 0% means no effect; nearly all actives have a fitted effect of over 60% in size
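Genotoxicity was scored as increased ELG1-luciferase reporter signal, measured by ONE-Glo luminescence (30 min, room temperature). Compound or vehicle exposure of the HEK293T reporter cells lasted 16 hr at 37°C.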
Rab9 promoter act: Rab9 promoter activation; Potency, µM (doses to about 9.22 µM), inactives show at the top dose activation, negative = inhibition, hits mostly activators; Huh7 Rab9 promoter-luciferase reporter, luminescence, 24 h; AID 485297; 2.8% of 320,000 active; note: % of control where 0% means no effect; nearly all actives have a fitted effect of over 60% in size
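Huh7 cells stably carrying Rab9 promoter–luciferase reporter, plated 1500 cells/well, compound added after 2 h and incubated 24 h at 37 °C; luciferase luminescence then read after 10 min with detection reagent.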
FLuc counter: inhibits or activates purified firefly luciferase, miR-21 counter-screen; P08659; purified FLuc, Km substrates, luminescence inhibition; Potency, µM (doses to about 57.5 µM), for the others: at the highest dose activity change, negative = inhibition, actives largely listed as inhibitors; 6.9% of 360,000 active;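 note: plate controls were vehicle for no effect and reference inhibitor for full effect; nearly all actives have a fitted effect of over 55% in size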
Target sequence (P08659 whole entry, looked up): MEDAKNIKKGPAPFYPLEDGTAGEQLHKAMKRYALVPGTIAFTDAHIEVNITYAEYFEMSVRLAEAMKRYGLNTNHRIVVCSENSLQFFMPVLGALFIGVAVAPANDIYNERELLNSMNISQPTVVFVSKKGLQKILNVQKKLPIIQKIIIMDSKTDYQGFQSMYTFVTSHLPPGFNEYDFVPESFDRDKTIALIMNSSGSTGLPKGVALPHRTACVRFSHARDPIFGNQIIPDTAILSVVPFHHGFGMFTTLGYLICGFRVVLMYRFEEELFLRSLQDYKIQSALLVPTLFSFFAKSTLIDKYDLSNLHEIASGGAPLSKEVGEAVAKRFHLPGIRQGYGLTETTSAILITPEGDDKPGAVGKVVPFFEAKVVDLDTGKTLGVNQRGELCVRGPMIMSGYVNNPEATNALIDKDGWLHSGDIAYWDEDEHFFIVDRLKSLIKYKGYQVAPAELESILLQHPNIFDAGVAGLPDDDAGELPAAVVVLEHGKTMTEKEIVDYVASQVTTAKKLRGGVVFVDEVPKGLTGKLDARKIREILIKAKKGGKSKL
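Purified P. pyralis luciferase (10nM final) with 10uM D-luciferin and 10uM ATP (Km levels) in 50mM Tris acetate pH 7.5, 10mM Mg acetate, 0.01% Tween-20, 0.05% BSA; qHTS 6-point titration, ~60 µM downward; luminescence read.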
The depositor's hits bear a star; ? = inconclusive; · = not tested or not shown; [ ] = another dose, or the depositor's remark. Calls come from the whole dose curve; as a rule, active = well fitted curve in the direction sought with a large enough effect; inconclusive = small, poorly fitted or top-dose-only effect, or another doubt; inactive = no such curve, though single readings can be large; an effect the other way counts as inactive or inconclusive. Potency is the fitted concentration of half-maximal effect.

SMILES	ELG1 DNA repair	SMN2 splice enh	NPC1 promoter act	ELG1 genotox	Rab9 promoter act	FLuc counter
O=C(O)c1sccc1Oc1ccc(NS(=O)(=O)c2cccc(F)c2)cc1	-2%	·	0%	1%	-16%	1%
Cc1cccc(N2CC(C)Cn3c2nc2c3c(=O)[nH]c(=O)n2C)c1 (stereo not given)	-26%	·	-11%	1%	-6%	2%
COc1ccc(/C=N\NC(=O)c2ccccc2)cc1COc1ccccc1	?	·	-8%	-10%	0%	-20%
O=C1Nc2ccccc2Oc2cc([N+](=O)[O-])ccc21	?	6%	8%	-1%	2%	1%
Cc1cccc(CNc2ccnc(-c3ccccc3CN(C)C)n2)c1	·	-51%	·	·	·	·
COC(=O)c1cnn(-c2ccc(C(=O)Nc3ccc(C(C)=O)cc3)cc2)c1N	·	·	-1%	·	-3%	4%
CC(C)(CC(=O)O)Cc1nc(-c2ccc(Cl)cc2)no1	?	7%	16%	?	3%	27µM*
Cc1ccc(OCc2nnc(N)s2)cc1C	?	·	23%	19%	?	?
N/C(=N\OC(=O)COc1ccccc1Cl)c1ccccn1	?	13µM*	3.2µM*	9.2µM*	2.5µM*	4.8µM*
O=C(Nc1ccc([N+](=O)[O-])cn1)c1cc(-c2cccc(Br)c2)nc2ccccc12	0%	9%	-4%	0%	-5%	-16%
O=S(=O)(Nc1ccc2nc(C(F)(F)F)[nH]c2c1)c1ccccc1	10µM*	-45%	2%	-13%	-8%	4%
Cn1c(SCC#N)nnc1-c1ccc2c(c1)OCO2	1%	-9%	-1%	4%	-3%	0%
C/C(=N\NC(=O)CSCc1ccccc1Cl)c1cc(O)ccc1O	18µM*	·	-23%	?	-22%	19µM*
CC(=O)c1ccc(OC(=O)c2cccs2)cc1	7%	10%	5%	-7%	-4%	12µM*
O=C(Nc1ccc(Cc2ccncc2)cc1)C1CCC(N2C(=O)C3C4C=CC(C4)C3C2=O)CC1 (stereo not given)	6.5µM*	-46%	0%	-13%	-9%	1%
O=C(/C=C/c1ccc2ccccc2n1)c1cc(Br)ccc1O	?	·	0%	12%	6%	8.5µM*
COc1cc2c(cc1OC)C1O[C@](c3ccsc3)(C2)OC2=C1C(=O)CC(C)(C)C2	·	·	1%[1.84 µM]	·	0%[1.84 µM]	-15%[11.5 µM]
COc1ccc(NC(=O)c2cc(=O)c3cc(C)cc(C)c3o2)cc1	·	-3%	·	·	·	0%
CCOc1cnn(-c2cc(Oc3ccc(C)cc3)ncn2)c(=O)c1Cl	9%	-27%	0%	-3%	2%	2%
CCN(CC)c1ccc(/C=C(/C#N)C(=O)NCc2ccccc2)o1	?	·	23%	15%	?	24µM*
CN(CC(=O)Nc1cccc(S(=O)(=O)N2CCCC2)c1)CC(=O)Nc1ccc(Cl)c(C(F)(F)F)c1	15µM*	·	-5%	-9%	-13%	15%
COc1cccc(CNC(=O)Cc2c(C)c3c(cc(C)c4c(C)coc43)oc2=O)c1	·	0%	·	·	·	-3%
O=C1N[C@H](Cc2ccccc2)COC(=O)[C@@H](Cc2ccc(F)cc2)C/C=C\C[C@H]1CC(=O)N(CCO)Cc1ccccc1	?	·	·	-3%	·	·
CC1CCCC(NC(=O)Cn2c(Cl)nc3c2c(=O)n(C)c(=O)n3C)C1C (stereo not given)	?	·	·	-7%	·	·
O=S(=O)(NCCc1csc2nc(-c3ccc(F)cc3)nn12)c1ccc(Oc2ccccc2)cc1	·	·	·	·	·	7%
SMILES	ELG1 DNA repair	SMN2 splice enh	NPC1 promoter act	ELG1 genotox	Rab9 promoter act	FLuc counter
Cc1ccc(C(c2c(C)nn(-c3ccccc3)c2N)c2c(C)nn(-c3ccccc3)c2N)cc1	?	17%	-1%	-4%	-9%	-3%
COc1cccc(/C(C#N)=C/c2c(-c3ccc(Cl)cc3)nc3c(C)cccn23)c1	15µM*	-8%	-2%	-17%	-6%	6%
O=Cc1ccc(OC(=O)/C=C/c2ccccc2)cc1	1%	·	-1%	1%	5%	19µM*
CSc1ccccc1NC(=O)COC(=O)c1cnc(C)cn1	11%	·	·	0%	·	·
O=C(Nc1ccc2nc(-c3cccnc3)[nH]c2c1)C1CCCCC1	-13%	4%	8%	1%	14%	12µM*
CCOC(=O)C1=C(C)C(c2cccc(Oc3ccccc3)c2)NC(=S)N1 (stereo not given)	26µM*	-43%	3%	-5%	-11%	3%
CCOC(=O)c1c(C)[nH]c(C(=O)OCC(=O)Nc2cc(Cl)ccc2OC)c1C	-5%	5%	0%	2%	3%	-1%
Cc1cccc(OCC(=O)Nc2ccc3c(c2)OCCO3)c1	?	10%	?	6.5µM*	3.2µM*	6µM*
O=C1CC(c2cc(-c3ccccc3)no2)C1	?	·	?	?	2.8µM*	?
Nc1ccc(C(=O)OCC(=O)N2CCOCC2)cc1[N+](=O)[O-]	?	20µM*	?	?	?	?
Oc1ccccc1/C=N/Nc1ncc(Br)cn1	?	-73%	-3%	16µM*	25%	?
O=C(Nc1ccccc1F)C(=O)c1cn(CC(=O)N2CCCCC2)c2ccccc12	7%	?	14%	-2%	30%	5.4µM*
O=c1[nH]c2ccccc2c2ccccc12	?	20%	-1%[46.1 µM]	2%	-11%[46.1 µM]	-11%
COc1c(Cl)cc(C(=O)NN)cc1Cl	?	·	-3%	?	3%	1%
COc1cc(C(=O)OCC(=O)Nc2c(F)c(F)c(F)c(F)c2F)cc(OC)c1OC	26µM*	-8%	0%	3%	15%	0%
Cc1cc(C)c2c(-n3cccc3)c(C(=O)NCCc3ccc(Cl)cc3)sc2n1	·	·	·	·	·	-1%
CCCC(=O)Nc1cc(C(=O)N(C)CC(OC)OC)ccc1S(=O)(=O)c1ccc(C)cc1	1%	·	0%	2%	0%	5%
N/C(=N\O)c1ccc(NC(=O)c2cccs2)cc1	?	27%	?	?	3.5µM*	17µM*
Cc1ccc(N/C=C/C(=O)C(C)(C)C)c(O)c1	-6%	4%	4%	10%	17%	19µM*
Cc1ccccc1OCC(=O)OCc1cc(=O)n2ccsc2n1	·	·	·	·	·	3%
Cc1ccc2sc(NNC(=O)c3cc(=O)c4ccccc4o3)nc2c1C	?	·	16%	?	19%	9.5µM*
COc1c(Cl)cccc1-c1cn2ccccc2n1	?	·	0.79µM*	4.1µM*	1.3µM*	0.54µM*
Cc1ccc(CN2C(=O)N/C(=C\c3ccc(N4CCOCC4)cc3)C2=O)cc1	?	?	0%	14%	-5%	-19%
Cc1ccsc1C(=O)NCCc1nnc2ccccn12	?	·	?	?	2.5µM*	?
